# Assays:
# [1] = target: Serine/threonine-protein kinase SIK1 (Homo sapiens) (UniProt P57059); conditions: at 10 µM
# [2] = target: SRSF protein kinase 1 (Homo sapiens) (UniProt Q96SB4); conditions: at 1 µM
# [3] = target: SRSF protein kinase 1 (Homo sapiens) (UniProt Q96SB4); conditions: at 10 µM
# [4] = target: SRSF protein kinase 2 (Homo sapiens) (UniProt P78362); conditions: at 1 µM
# [5] = target: SRSF protein kinase 2 (Homo sapiens) (UniProt P78362); conditions: at 10 µM
# [6] = target: Serine/threonine-protein kinase 33 (Homo sapiens) (UniProt Q9BYT3); conditions: at 1 µM
# [7] = target: Serine/threonine-protein kinase 33 (Homo sapiens) (UniProt Q9BYT3); conditions: at 10 µM
# [8] = target: Serine/threonine-protein kinase PLK2 (Homo sapiens) (UniProt Q9NYY3); conditions: at 1 µM
# [9] = target: Serine/threonine-protein kinase PLK2 (Homo sapiens) (UniProt Q9NYY3); conditions: at 10 µM
# [10] = target: Tyrosine-protein kinase SYK (Homo sapiens) (UniProt P43405); conditions: at 1 µM
# SRSF protein kinase 1 (Homo sapiens), sequence (Q96SB4 whole entry): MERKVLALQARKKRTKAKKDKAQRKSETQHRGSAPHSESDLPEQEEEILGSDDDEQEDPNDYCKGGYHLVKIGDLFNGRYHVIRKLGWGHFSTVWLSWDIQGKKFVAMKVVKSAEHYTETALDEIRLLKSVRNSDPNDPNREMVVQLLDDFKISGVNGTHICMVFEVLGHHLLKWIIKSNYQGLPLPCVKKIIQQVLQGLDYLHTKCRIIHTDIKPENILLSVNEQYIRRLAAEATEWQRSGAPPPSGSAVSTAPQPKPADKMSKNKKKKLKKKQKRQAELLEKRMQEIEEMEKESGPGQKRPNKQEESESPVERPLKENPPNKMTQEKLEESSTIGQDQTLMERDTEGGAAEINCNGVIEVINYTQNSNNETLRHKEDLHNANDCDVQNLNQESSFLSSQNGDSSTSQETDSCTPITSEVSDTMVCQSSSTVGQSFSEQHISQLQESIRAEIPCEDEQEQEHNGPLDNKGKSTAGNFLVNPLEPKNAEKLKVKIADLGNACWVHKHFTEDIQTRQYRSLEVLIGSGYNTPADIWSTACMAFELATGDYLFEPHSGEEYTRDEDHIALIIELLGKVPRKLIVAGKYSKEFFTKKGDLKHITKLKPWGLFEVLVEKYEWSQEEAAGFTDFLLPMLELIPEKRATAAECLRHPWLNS
# Serine/threonine-protein kinase SIK1 (Homo sapiens), sequence (P57059 whole entry): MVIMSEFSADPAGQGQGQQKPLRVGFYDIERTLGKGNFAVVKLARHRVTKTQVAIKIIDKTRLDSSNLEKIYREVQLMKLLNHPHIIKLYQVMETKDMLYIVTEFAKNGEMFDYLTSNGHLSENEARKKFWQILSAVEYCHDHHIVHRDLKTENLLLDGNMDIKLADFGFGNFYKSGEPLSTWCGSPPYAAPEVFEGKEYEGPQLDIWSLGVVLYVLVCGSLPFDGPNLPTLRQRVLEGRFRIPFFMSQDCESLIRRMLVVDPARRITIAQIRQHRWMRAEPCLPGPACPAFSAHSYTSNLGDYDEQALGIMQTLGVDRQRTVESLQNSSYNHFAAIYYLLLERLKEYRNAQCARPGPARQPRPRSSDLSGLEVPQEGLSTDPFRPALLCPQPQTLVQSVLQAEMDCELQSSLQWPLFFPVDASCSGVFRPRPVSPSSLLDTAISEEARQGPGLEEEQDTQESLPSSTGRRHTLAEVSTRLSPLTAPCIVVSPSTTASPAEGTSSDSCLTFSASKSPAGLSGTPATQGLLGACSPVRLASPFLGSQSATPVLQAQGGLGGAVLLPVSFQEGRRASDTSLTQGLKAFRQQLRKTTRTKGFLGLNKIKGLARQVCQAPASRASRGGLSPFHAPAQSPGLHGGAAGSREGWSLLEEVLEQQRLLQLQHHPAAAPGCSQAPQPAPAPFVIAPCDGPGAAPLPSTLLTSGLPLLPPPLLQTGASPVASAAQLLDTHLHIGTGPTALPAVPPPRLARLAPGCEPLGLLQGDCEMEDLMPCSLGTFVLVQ
# Serine/threonine-protein kinase 33 (Homo sapiens), sequence (Q9BYT3 whole entry, looked up): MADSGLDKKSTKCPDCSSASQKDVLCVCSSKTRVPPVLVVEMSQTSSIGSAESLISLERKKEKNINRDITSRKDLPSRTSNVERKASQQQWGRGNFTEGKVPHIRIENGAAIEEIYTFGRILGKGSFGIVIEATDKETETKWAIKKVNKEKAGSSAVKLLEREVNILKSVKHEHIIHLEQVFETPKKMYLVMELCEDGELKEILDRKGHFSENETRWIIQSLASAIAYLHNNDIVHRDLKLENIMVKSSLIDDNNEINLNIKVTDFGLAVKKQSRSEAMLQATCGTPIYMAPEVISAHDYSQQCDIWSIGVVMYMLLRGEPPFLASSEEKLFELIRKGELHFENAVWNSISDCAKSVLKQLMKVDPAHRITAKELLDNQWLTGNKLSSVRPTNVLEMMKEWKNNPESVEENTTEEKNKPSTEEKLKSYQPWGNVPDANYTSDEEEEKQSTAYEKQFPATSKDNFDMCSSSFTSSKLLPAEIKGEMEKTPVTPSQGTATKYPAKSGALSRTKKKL
# SRSF protein kinase 2 (Homo sapiens), sequence (P78362 whole entry, looked up): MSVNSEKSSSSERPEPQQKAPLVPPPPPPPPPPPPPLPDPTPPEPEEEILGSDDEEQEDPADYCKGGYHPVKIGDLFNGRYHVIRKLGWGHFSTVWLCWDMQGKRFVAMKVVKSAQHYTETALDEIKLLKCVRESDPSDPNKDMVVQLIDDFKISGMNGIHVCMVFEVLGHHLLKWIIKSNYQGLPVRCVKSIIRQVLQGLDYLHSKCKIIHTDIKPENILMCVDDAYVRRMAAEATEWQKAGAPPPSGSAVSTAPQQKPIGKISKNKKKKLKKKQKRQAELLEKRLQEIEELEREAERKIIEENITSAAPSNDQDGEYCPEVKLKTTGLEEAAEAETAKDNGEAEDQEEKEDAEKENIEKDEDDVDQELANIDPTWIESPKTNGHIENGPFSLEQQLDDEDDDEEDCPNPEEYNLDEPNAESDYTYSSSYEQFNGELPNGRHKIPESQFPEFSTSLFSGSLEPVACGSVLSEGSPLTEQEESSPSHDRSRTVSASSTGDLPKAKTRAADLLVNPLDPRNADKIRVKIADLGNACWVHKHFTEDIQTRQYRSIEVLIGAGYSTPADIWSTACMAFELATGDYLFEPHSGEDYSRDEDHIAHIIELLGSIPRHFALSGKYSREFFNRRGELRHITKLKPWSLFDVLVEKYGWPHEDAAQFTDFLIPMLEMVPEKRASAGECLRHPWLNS
# Serine/threonine-protein kinase PLK2 (Homo sapiens), sequence (Q9NYY3 whole entry, looked up): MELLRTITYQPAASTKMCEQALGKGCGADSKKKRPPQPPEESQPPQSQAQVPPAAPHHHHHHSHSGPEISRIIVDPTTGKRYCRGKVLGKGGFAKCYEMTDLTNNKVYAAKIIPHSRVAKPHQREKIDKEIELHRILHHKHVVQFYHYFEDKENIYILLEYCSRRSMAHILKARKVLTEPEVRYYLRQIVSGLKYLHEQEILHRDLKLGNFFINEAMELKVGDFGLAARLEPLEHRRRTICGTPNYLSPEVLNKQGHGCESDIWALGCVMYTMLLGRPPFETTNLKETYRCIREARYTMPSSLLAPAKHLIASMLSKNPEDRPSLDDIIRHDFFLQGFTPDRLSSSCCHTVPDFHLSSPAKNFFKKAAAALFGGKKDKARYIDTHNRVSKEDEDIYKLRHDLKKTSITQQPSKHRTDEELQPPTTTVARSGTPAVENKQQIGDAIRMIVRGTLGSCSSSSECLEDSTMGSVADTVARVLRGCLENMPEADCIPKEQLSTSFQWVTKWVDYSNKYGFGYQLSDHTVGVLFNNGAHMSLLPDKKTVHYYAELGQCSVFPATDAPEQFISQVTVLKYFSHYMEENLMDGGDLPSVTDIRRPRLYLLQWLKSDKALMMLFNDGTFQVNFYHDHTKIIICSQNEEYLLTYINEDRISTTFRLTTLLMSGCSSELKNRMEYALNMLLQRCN
smiles,measurement,setting,value
Oc1ccc(-c2nc(-c3ccc(F)cc3)c(-c3ccncc3)[nH]2)cc1,residual activity,[1],65%
same,residual activity,[2],123%
same,residual activity,[3],110%
same,residual activity,[4],118%
same,residual activity,[5],76%
same,residual activity,[6],105%
same,residual activity,[7],94%
same,residual activity,[8],105%
same,residual activity,[9],104%
same,residual activity,[10],109%
NC(=O)c1ccc2[nH]c(-c3ccc(Oc4ccc(Cl)cc4)cc3)nc2c1,residual activity,[1],107%
same,residual activity,[2],94%
same,residual activity,[3],64%
same,residual activity,[4],81%
same,residual activity,[5],76%
same,residual activity,[6],96%
same,residual activity,[7],85%
same,residual activity,[8],90%
same,residual activity,[9],93%
same,residual activity,[10],109%
Cc1ccc(NC2=CC(=O)c3sc(C)nc3C2=O)cc1,residual activity,[1],91%
same,residual activity,[2],97%
same,residual activity,[3],96%
same,residual activity,[4],98%
same,residual activity,[5],87%
same,residual activity,[6],88%
same,residual activity,[7],92%
same,residual activity,[8],95%
same,residual activity,[9],93%
same,residual activity,[10],99%
O=C1NC(=O)/C(=C/c2ccc3c(c2)OC(F)(F)O3)S1,residual activity,[1],119%
same,residual activity,[2],118%
same,residual activity,[3],98%
same,residual activity,[4],102%
same,residual activity,[5],84%
same,residual activity,[6],106%
same,residual activity,[7],109%
same,residual activity,[8],112%
same,residual activity,[9],95%
same,residual activity,[10],121%
COc1ccc(CNc2nc(N(CCO)CCO)nc3c2ncn3C(C)C)cc1,residual activity,[1],78%
same,residual activity,[2],95%
same,residual activity,[3],67%
same,residual activity,[4],86%
same,residual activity,[5],65%
same,residual activity,[6],96%
same,residual activity,[7],83%
same,residual activity,[8],91%
same,residual activity,[9],94%
same,residual activity,[10],94%
Oc1ccc(Nc2nc(-c3ccc(Cl)cc3)cs2)cc1,residual activity,[1],111%
same,residual activity,[2],105%
same,residual activity,[3],111%
same,residual activity,[4],116%
same,residual activity,[5],87%
same,residual activity,[6],105%
same,residual activity,[7],100%
same,residual activity,[8],110%
same,residual activity,[9],100%
same,residual activity,[10],117%
Oc1c2ccccc2c2c3c(cccc13)N=N2,residual activity,[1],48%
same,residual activity,[2],98%
same,residual activity,[3],87%
same,residual activity,[4],97%
same,residual activity,[5],57%
same,residual activity,[6],61%
same,residual activity,[7],16%
same,residual activity,[8],85%
same,residual activity,[9],61%
Cc1ccc(S(=O)(=O)/C=C/C#N)cc1,residual activity,[1],97%
same,residual activity,[2],101%
same,residual activity,[3],93%
same,residual activity,[4],95%
same,residual activity,[5],95%
same,residual activity,[6],103%
same,residual activity,[7],96%
same,residual activity,[8],98%
same,residual activity,[9],85%
same,residual activity,[10],104%
CO[C@@H]1[C@H](N(C)C(=O)c2ccccc2)C[C@H]2O[C@]1(C)n1c3ccccc3c3c4c(c5c6ccccc6n2c5c31)C(=O)NC4,residual activity,[1],2%
same,residual activity,[2],78%
same,residual activity,[3],55%
same,residual activity,[4],64%
same,residual activity,[5],48%
same,residual activity,[6],25%
same,residual activity,[7],13%
same,residual activity,[8],100%
same,residual activity,[9],86%
same,residual activity,[10],2%
Nc1cccc(-c2cc3c(Oc4cccc(O)c4)ncnc3[nH]2)c1,residual activity,[1],2%
same,residual activity,[2],103%
same,residual activity,[3],80%
same,residual activity,[4],101%
same,residual activity,[5],71%
same,residual activity,[6],90%
same,residual activity,[7],61%
same,residual activity,[8],96%
same,residual activity,[9],65%
same,residual activity,[10],18%
N#C/C(=C(\N)Sc1ccc(N)cc1)c1ccccc1C(F)(F)F,residual activity,[1],85%
same,residual activity,[2],99%
same,residual activity,[3],99%
same,residual activity,[4],108%
same,residual activity,[5],82%
same,residual activity,[6],92%
same,residual activity,[7],93%
same,residual activity,[8],100%
same,residual activity,[9],98%
same,residual activity,[10],73%
Ic1cccc(CSc2nnc(-c3ccncc3)o2)c1,residual activity,[1],100%
same,residual activity,[2],97%
same,residual activity,[3],102%
same,residual activity,[4],88%
same,residual activity,[5],79%
same,residual activity,[6],86%
same,residual activity,[7],80%
same,residual activity,[8],97%
same,residual activity,[9],97%
same,residual activity,[10],98%
CO[C@H]1[C@@H](OC)C[C@H](C)[C@@H](OC)C2=CC(=O)C=C(NC(=O)/C(C)=C/C=C/[C@H](OC)[C@@H](OC(N)=O)/C(C)=C/[C@@H]1C)C2=O,residual activity,[1],54%
same,residual activity,[2],104%
same,residual activity,[3],102%
same,residual activity,[4],104%
same,residual activity,[5],91%
same,residual activity,[6],98%
same,residual activity,[7],98%
same,residual activity,[8],100%
same,residual activity,[9],91%
same,residual activity,[10],110%
Nc1nc(Nc2ccc(S(N)(=O)=O)cc2)nn1C(=S)Nc1c(F)cccc1F,residual activity,[1],-2%
same,residual activity,[2],-2%
same,residual activity,[3],7%
same,residual activity,[4],3%
same,residual activity,[5],-3%
same,residual activity,[6],77%
same,residual activity,[7],26%
same,residual activity,[8],71%
same,residual activity,[9],26%
same,residual activity,[10],16%
O=C1NC(=O)/C(=C\c2ccc3nccnc3c2)S1,residual activity,[1],83%
same,residual activity,[2],99%
same,residual activity,[3],49%
same,residual activity,[4],96%
same,residual activity,[5],58%
same,residual activity,[6],86%
same,residual activity,[7],53%
same,residual activity,[8],94%
same,residual activity,[9],73%
same,residual activity,[10],104%
O=c1cc(-c2cccc3c2Sc2ccccc2S3)oc(N2CCOCC2)c1,residual activity,[1],83%
same,residual activity,[2],101%
same,residual activity,[3],83%
same,residual activity,[4],107%
same,residual activity,[5],91%
same,residual activity,[6],97%
same,residual activity,[7],87%
same,residual activity,[8],93%
same,residual activity,[9],96%
same,residual activity,[10],104%
O=C(Nc1cccc(Nc2cc(Nc3cccc(C(F)(F)F)c3)ncn2)c1)C1CC1,residual activity,[1],104%
same,residual activity,[2],96%
same,residual activity,[3],88%
same,residual activity,[4],90%
same,residual activity,[5],84%
same,residual activity,[6],99%
same,residual activity,[7],97%
same,residual activity,[8],100%
same,residual activity,[9],90%
same,residual activity,[10],112%
CC[n+]1c(/C=C/N(C)c2ccccc2)n(-c2ccccc2)c2ccc(-c3nc4ccccc4s3)cc21,residual activity,[1],125%
same,residual activity,[2],114%
same,residual activity,[3],124%
same,residual activity,[4],106%
same,residual activity,[5],99%
same,residual activity,[6],89%
same,residual activity,[7],82%
same,residual activity,[8],91%
same,residual activity,[9],95%
same,residual activity,[10],103%
COc1cc2ncnc(N3CCN(C(=O)Nc4ccc(Oc5ccccc5)cc4)CC3)c2cc1OC,residual activity,[1],87%
same,residual activity,[2],103%
same,residual activity,[3],105%
same,residual activity,[4],102%
same,residual activity,[5],95%
same,residual activity,[6],88%
same,residual activity,[7],96%
same,residual activity,[8],107%
same,residual activity,[9],101%
same,residual activity,[10],101%
CC(C)n1cnc2c(NCc3ccccc3)nc(NCCCO)nc21,residual activity,[1],100%
same,residual activity,[2],78%
same,residual activity,[3],37%
same,residual activity,[4],93%
same,residual activity,[5],37%
same,residual activity,[6],93%
same,residual activity,[7],71%
same,residual activity,[8],94%
same,residual activity,[9],88%
same,residual activity,[10],103%
O=[N+]([O-])c1ccc(-c2nc(-c3ccc(F)cc3)c(-c3ccncc3)[nH]2)cc1,residual activity,[1],106%
same,residual activity,[2],109%
same,residual activity,[3],109%
same,residual activity,[4],98%
same,residual activity,[5],85%
same,residual activity,[6],104%
same,residual activity,[7],101%
same,residual activity,[8],103%
same,residual activity,[9],104%
same,residual activity,[10],118%
O=C1NC(=O)c2c1c1c3ccccc3[nH]c1c1[nH]c3cc(Br)ccc3c21,residual activity,[1],83%
same,residual activity,[2],82%
same,residual activity,[3],96%
same,residual activity,[4],83%
same,residual activity,[5],77%
same,residual activity,[6],94%
same,residual activity,[7],88%
same,residual activity,[8],93%
same,residual activity,[9],94%
same,residual activity,[10],104%
COc1cc2ncnc(Nc3ccc(Oc4ccccc4)cc3)c2cc1OC,residual activity,[1],8%
same,residual activity,[2],106%
same,residual activity,[3],90%
same,residual activity,[4],105%
same,residual activity,[5],90%
same,residual activity,[6],98%
same,residual activity,[7],88%
same,residual activity,[8],104%
same,residual activity,[9],105%
same,residual activity,[10],110%
CC(=O)O/N=C1\C(=C2\C(=O)Nc3cc(Br)ccc32)Nc2ccccc21,residual activity,[1],3%
same,residual activity,[2],106%
same,residual activity,[3],100%
same,residual activity,[4],102%
same,residual activity,[5],78%
same,residual activity,[6],98%
same,residual activity,[7],79%
same,residual activity,[8],104%
same,residual activity,[9],98%
same,residual activity,[10],80%
COc1cc2ncnc(Nc3ccc(O)c(Br)c3)c2cc1OC,residual activity,[1],22%
same,residual activity,[2],103%
same,residual activity,[3],100%
same,residual activity,[4],93%
same,residual activity,[5],88%
same,residual activity,[6],76%
same,residual activity,[7],45%
same,residual activity,[8],93%
same,residual activity,[9],85%
same,residual activity,[10],99%
COc1ccc(C(=O)Nc2sc3c(c2C(N)=O)CCCC3)cc1OC,residual activity,[1],91%
same,residual activity,[2],84%
same,residual activity,[3],95%
same,residual activity,[4],89%
same,residual activity,[5],89%
same,residual activity,[6],91%
same,residual activity,[7],97%
same,residual activity,[8],98%
same,residual activity,[9],97%
same,residual activity,[10],126%
CC(C)n1cnc2/c(=N/c3cccc(Cl)c3)nc(NCCO)[nH]c21,residual activity,[1],28%
same,residual activity,[2],41%
same,residual activity,[3],-2%
same,residual activity,[4],27%
same,residual activity,[5],2%
same,residual activity,[6],78%
same,residual activity,[7],28%
same,residual activity,[8],61%
same,residual activity,[9],22%
same,residual activity,[10],79%
Nc1ccc2ncnc(NCCc3ccc(Oc4ccccc4)cc3)c2c1,residual activity,[1],75%
same,residual activity,[2],117%
same,residual activity,[3],114%
same,residual activity,[4],114%
same,residual activity,[5],70%
same,residual activity,[6],104%
same,residual activity,[7],91%
same,residual activity,[8],106%
same,residual activity,[9],104%
same,residual activity,[10],93%
CCC(=O)Nc1ccc2ncnc(Nc3cccc(Br)c3)c2c1,residual activity,[1],13%
same,residual activity,[2],102%
same,residual activity,[3],98%
same,residual activity,[4],89%
same,residual activity,[5],74%
same,residual activity,[6],91%
same,residual activity,[7],98%
same,residual activity,[8],104%
same,residual activity,[9],98%
same,residual activity,[10],125%
O=Nc1c(-c2c(O)[nH]c3ccccc23)[nH]c2ccccc12,residual activity,[1],8%
same,residual activity,[2],90%
same,residual activity,[3],66%
same,residual activity,[4],96%
same,residual activity,[5],67%
same,residual activity,[6],43%
same,residual activity,[7],8%
same,residual activity,[8],97%
same,residual activity,[9],82%
same,residual activity,[10],49%
CC#CC(=O)Nc1cc2c(Nc3ccc(F)c(Cl)c3)ncnc2cn1,residual activity,[1],77%
same,residual activity,[2],91%
same,residual activity,[3],100%
same,residual activity,[4],88%
same,residual activity,[5],88%
same,residual activity,[6],94%
same,residual activity,[7],98%
same,residual activity,[8],97%
same,residual activity,[9],93%
same,residual activity,[10],117%
Cc1nc2cc3nc(-c4cccs4)cnc3cc2n1C,residual activity,[1],88%
same,residual activity,[2],99%
same,residual activity,[3],107%
same,residual activity,[4],98%
same,residual activity,[5],86%
same,residual activity,[6],106%
same,residual activity,[7],100%
same,residual activity,[8],102%
same,residual activity,[9],95%
same,residual activity,[10],131%

# — ChEMBL document CHEMBL2218924, “A broad activity screen in support of a chemogenomic map for kinase signalling research and drug discovery” (Biochem J, 2013)
